Assay results reported in the supplement of paper PMC12350171.
Structures can show the parent of a compound that is named as a salt. A number with no mark means an inactive call.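 How the source made its calls: active = normalised median growth AUC below 0.1 of DMSO control; inactive = AUC 0.1 or higher.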

Legend:
Experiment in all cases: growth AUC normalised to DMSO control (median) (fraction of control); higher = less growth inhibition, active = hit call of the paper
Details in all cases: 20 µM
[1] = test system: P. vulgatus RND KO
In short: (§1)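 Each strain went through two overnight passages under anaerobic conditions before growth in mGAM in 96-well plates, starting at OD578 0.01, with each compound from the approved-drug library at 20 μM and 1% DMSO. Inside an anaerobic incubator, OD578 was recorded every hour for 24 h. Growth curves were cut off at entry into stationary phase, and the area under the curve was calculated by the trapezoidal rule and normalised to vehicle wells on the same plate. Reported values are medians of three biological replicates.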

[2] = test system: P. vulgatus WT
In short: as §1

[3] = test system: S. enterica typhimurium WT
In short: as §1

[4] = test system: S. enterica typhimurium tolC KO
In short: as §1
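Further: active when median AUC fell below 0.1.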

Row | Structure (SMILES) | growth AUC normalised to DMSO control [1] | growth AUC normalised to DMSO control [2] | growth AUC normalised to DMSO control [3] | growth AUC normalised to DMSO control [4]
1 | C[C@H]1[C@@H](O)O[C@@H]2O[C@@]3(C)CC[C@H]4[C@H](C)CC[C@@H]1[C@@]24OO3 [Artenimol] | 1.04 | 1.04 | 1 | 1
2 | CCCCC(=O)N(Cc1ccc(-c2ccccc2-c2nnn[nH]2)cc1)[C@H](C(=O)O)C(C)C [Valsartan] | 1.04 | 1.02 | 1.02 | 1.02
3 | CCNC(=O)CCC/C=C\C[C@@H]1[C@@H](/C=C/[C@@H](O)CCc2ccccc2)[C@H](O)C[C@@H]1O [Bimatoprost] | 1.03 | 1.04 | 1.01 | 0.99
4 | CC1(C)S[C@@H]2[C@H](NC(=O)C(C(=O)O)c3ccccc3)C(=O)N2[C@H]1C(=O)O (stereo partly drawn) [Carbenicillin disodium salt] | 0.0099 (active) | 0.00958 (active) | 0.0868 (active) | 0.00344 (active)
5 | O=C(Cn1cnnn1)N[C@@H]1C(=O)N2C(C(=O)O)=C(CSc3nncs3)CS[C@H]12 [Ceftezole] | 0.00781 (active) | 0.00376 (active) | 0.0119 (active) | 0.00306 (active)
6 | CO[C@@]12[C@H](COC(N)=O)C3=C(C(=O)C(C)=C(N)C3=O)N1C[C@@H]1N[C@@H]12 [Mitomycin C] | 0.0125 (active) | 0.013 (active) | 0.196 | 0.00599 (active)
7 | COc1cc2c(cc1OC)C(=O)C(CC1CCN(Cc3ccccc3)CC1)C2 (stereo not drawn) [Donepezil hydrochloride] | 0.997 | 1.01 | 0.997 | 0.981
8 | CCC(NC(C)C)C(O)c1ccc(O)c2[nH]c(=O)ccc12 (stereo not drawn) [Procaterol hydrochloride] | 1.08 | 1.09 | 1 | 0.987
9 | O=C(O)COc1nn(Cc2ccccc2)c2ccccc12 [Bendazac] | 0.998 | 1.02 | 1 | 0.987
10 | O=C(Oc1cccc2cccnc12)c1ccccc1 [Benzoxiquine] | 0.935 | 0.934 | 0.994 | 0.968
11 | NS(=O)(=O)c1cc(C(=O)NN2C[C@@H]3[C@H]4CC[C@H](C4)[C@@H]3C2)ccc1Cl [Tripamide] | 1.02 | 1.07 | 0.999 | 0.975
12 | Cc1ccccc1C(=O)Nc1ccc(C(=O)N2CCCC(O)c3cc(Cl)ccc32)c(C)c1 (stereo not drawn) [Tolvaptan] | 0.919 | 0.928 | 0.993 | 0.94
13 | CC1=NN(c2ccccc2)C(=O)C1 [Edaravone] | 0.998 | 1.01 | 1 | 0.982
14 | COC(=O)C1=C(C)NC(C)=C(C(=O)OC2CCCN(Cc3ccccc3)C2)C1c1cccc([N+](=O)[O-])c1 (stereo not drawn) [Benidipine hydrochloride] | 1.01 | 0.968 | 0.993 | 0.961
15 | C=CC[C@@H]1/C=C(\C)C[C@H](C)C[C@H](OC)[C@H]2O[C@@](O)(C(=O)C(=O)N3CCCC[C@H]3C(=O)O[C@H](/C(C)=C/[C@@H]3CC[C@@H](O)[C@H](OC)C3)[C@H](C)[C@@H](O)CC1=O)[C@H](C)C[C@@H]2OC [Tacrolimus Monohydrate] | 1 | 1.03 | 0.998 | 1.04
16 | COc1cc(C(=O)N2CCOCC2)cc(OC)c1OC [Trimetozine] | 1.01 | 1.01 | 0.996 | 0.991
17 | CCOC(=O)C(C)(N)Cc1cc(I)c(Oc2cc(I)c(O)c(I)c2)c(I)c1 (stereo not drawn) [Etiroxate hydrochloride] | 0.415 | 0.571 | 1.01 | 1
18 | NS(=O)(=O)c1cc2c(cc1Cl)NC(Cc1ccccc1)NS2(=O)=O (stereo not drawn) [Benzylhydrochlorothiazide] | 1.08 | 1.1 | 1 | 0.994
19 | CCCN1CCCC[C@H]1C(=O)Nc1c(C)cccc1C [Ropivacaine hydrochloride] | 1.02 | 1.03 | 0.997 | 1
20 | CC(=O)Nc1c(I)c(NC(C)=O)c(I)c(C(=O)O)c1I [Diatrizoic acid dihydrate] | 0.922 | 0.995 | 0.998 | 0.995

Row | Structure (SMILES) | growth AUC normalised to DMSO control [1] | growth AUC normalised to DMSO control [2] | growth AUC normalised to DMSO control [3] | growth AUC normalised to DMSO control [4]
21 | Cc1nc2ccccc2n1Cc1ccc(Cl)cc1 [Chlormidazole] | 0.974 | 0.95 | 0.951 | 0.833
22 | CCC[C@@H]1C[C@@H](C(=O)N[C@@H]([C@H]2O[C@H](SC)[C@H](OP(=O)(O)O)[C@@H](O)[C@H]2O)[C@H](C)Cl)N(C)C1 [Clindamycin Phosphate] | 0.844 | 0.895 | 1 | 0.961
23 | CCCCc1ncc(/C=C(\Cc2cccs2)C(=O)O)n1Cc1ccc(C(=O)O)cc1 [Eprosartan mesylate] | 1.02 | 1.02 | 1.01 | 1
24 | COc1cc(/C=C/C(=O)N2CCN(CC(=O)N3CCCC3)CC2)cc(OC)c1OC [Cinepazide maleate] | 1.04 | 1.08 | 1.01 | 1.01
25 | NC(=O)OCC(COC(N)=O)c1ccccc1 [Felbamate] | 1 | 1.04 | 0.999 | 1
26 | Cc1c(O)c(=O)ccn1C [Deferiprone] | 0.978 | 0.993 | 1 | 1
27 | CCC(=O)c1ccc(O)cc1 [Paroxypropione] | 1 | 0.985 | 0.994 | 1
28 | CC(=O)Nc1cccc(O)c1 [Metacetamol] | 1 | 1.01 | 1 | 0.987
29 | COc1cccc(OC)c1C(=O)N[C@@H]1C(=O)N2[C@@H]1SC(C)(C)[C@@H]2C(=O)O [Methicillin sodium] | – | 0.708 | 0.99 | 0.482
30 | NC(=O)c1cc[n+](CC2=C(C(=O)O)N3C(=O)[C@@H](NC(=O)C(c4ccccc4)S(=O)(=O)[O-])[C@H]3SC2)cc1 (stereo partly drawn) [Cefsulodin Sodium Salt Hydrate] | – | – | 0.995 | 0.986
31 | COc1ccc(C2C(=O)c3ccccc3C2=O)cc1 [Anisindione] | 1 | 1 | 0.973 | 0.749
32 | Cc1[nH]cnc1CN1CCc2c(c3ccccc3n2C)C1=O [Alosetron hydrochloride] | 0.996 | 0.999 | 1 | 0.995
33 | C=C1[C@H](CO)[C@@H](O)C[C@@H]1n1cnc2c(=O)[nH]c(N)nc21 [Entecavir] | 1 | 0.996 | 0.999 | 0.987
34 | Nc1nc2[nH]cc(CCc3ccc(C(=O)N[C@@H](CCC(=O)O)C(=O)O)cc3)c2c(=O)[nH]1 [Pemetrexed disodium] | 1.07 | 1.04 | 1.01 | 0.999
35 | Nc1nc(/C(=C/CC(=O)O)C(=O)N[C@@H]2C(=O)N3C(C(=O)O)=CCS[C@H]23)cs1 [Ceftibuten] | – | 0.58 | 0.746 | –
36 | CCc1oc2ccccc2c1C(=O)c1ccc(O)cc1 [Benzarone] | 0.881 | 0.794 | 1 | 0.858
37 | CO/N=C(\C(=O)N[C@@H]1C(=O)N2C(C(=O)OCOC(=O)C(C)(C)C)=C(/C=C\c3scnc3C)CS[C@H]12)c1csc(N)n1 [Cefditoren Pivoxil] | – | – | 0.905 | 0.387
38 | C[C@@H]1CCO[C@H]2Cn3cc(C(=O)NCc4ccc(F)cc4F)c(=O)c(O)c3C(=O)N12 [Dolutegravir] | 0.0521 (active) | 0.049 (active) | 1 | 0.907
39 | CC(=O)Nc1ccc(OC(=O)c2ccccc2O)cc1 [Acetaminosalol] | 0.959 | 0.964 | 1 | 0.937
40 | CCOc1ccccc1OCCN[C@H](C)Cc1ccc(OC)c(S(N)(=O)=O)c1 [(R)-Tamsulosin hydrochloride] | 0.997 | 1.01 | 1 | 0.965
